The full ranking holds about 39,000 sequences; the median of “fluorescence intensity (a.u.)” is about 4,300, and the highest 2% start at about 39,000. The sample holds the highest values, similar sequences and a random draw of the others, so the mix is not that of the screen.

This assay addresses T1, OsSMF1 (Oryza sativa, UniProt Q6ZLB0 1-436).
T1 sequence: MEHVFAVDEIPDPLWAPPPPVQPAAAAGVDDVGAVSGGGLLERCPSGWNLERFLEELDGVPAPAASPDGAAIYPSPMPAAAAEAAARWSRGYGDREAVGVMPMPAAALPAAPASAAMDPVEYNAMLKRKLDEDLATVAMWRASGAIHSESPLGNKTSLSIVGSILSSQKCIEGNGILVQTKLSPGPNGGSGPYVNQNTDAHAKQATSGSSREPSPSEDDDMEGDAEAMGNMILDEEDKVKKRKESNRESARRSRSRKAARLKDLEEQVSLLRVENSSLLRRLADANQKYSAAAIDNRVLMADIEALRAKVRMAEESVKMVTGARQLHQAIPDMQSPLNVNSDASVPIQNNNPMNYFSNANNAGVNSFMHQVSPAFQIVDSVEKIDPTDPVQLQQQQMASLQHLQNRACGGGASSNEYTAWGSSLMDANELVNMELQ
As to the kind of experiment: protein-binding microarray (RPBM); PBS, 2% BSA, 51.3 ng/ul salmon testes DNA, 50 uM zinc acetate, 200 nM TF, 25 C, 1 h; high values mean tight binding. The note with it: protein: recombinant; tags: N-terminal polyhistidine and DsRed monomer fusion (pET32a); chain copies: 2; label: CyDye5-dUTP incorporated in the synthesized complementary strand; 3' TTTTT single-stranded linker to array surface; dsDNA, one strand shown. In outline:
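Binding signal is defined as the fluorescence intensity of each feature in arbitrary units, read on an Axon 4000B scanner. Transcription factors with N-terminal polyhistidine and DsRed fusions came from E. coli BL21-CodonPlus and were purified on Ni–NTA. They were incubated at 200 nM for 1 h at 25 °C on a custom Agilent array that had been made double-stranded with Cy5-dUTP, with 50 µM zinc acetate present, and the array was washed.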
As for “GCCTGTAGCCTGGTGGTTACAAGAGCCTCAGTAGCACCTGCGGAGTCACCTAGTGCAG”, the binding signal is 3250 fluorescence intensity (a.u.). Take “GCCCACATCCATCCCGTCACCCGCCCACTCGCCGTCGCACCGGAGTCACCTAGTGCAG”: the binding signal is 3490 fluorescence intensity (a.u.). As for “GTTTGGGGTTTCTTTCCTGCCTCGTGAGCTGACGCCGGTGCGGAGTCACCTAGTGCAG”, the binding signal was 4080 fluorescence intensity (a.u.).

With “TGCGGATCTAATTGCCACGTAAGCGCCACGACAATGACACCGGAGTCACCTAGTGCAG”, the binding signal was 16800 fluorescence intensity (a.u.). For “GCTGCCAGCGCCGCCGCCACCTGTGTCGGCACGCGAGCGCCGGAGTCACCTAGTGCAG” the value was 3350 fluorescence intensity (a.u.); for “GGTCGATGATGATGATGACGACGACGAGAGGAGGAGAGATCGGAGTCACCTAGTGCAG”, 3820 fluorescence intensity (a.u.). Regarding “TTTAATTATATTATCACTGACATGTGGGTCCCACTATATGCGGAGTCACCTAGTGCAG”, the binding signal was 4330 fluorescence intensity (a.u.). As for “AGAAGGTTGGAATTTAGTAAGTTGCAGTTACAAATTCAAGCGGAGTCACCTAGTGCAG”, the binding signal was 53200 fluorescence intensity (a.u.). Turning to “AAGCGATGGAAGCAGCAGACGTGTCGCACGGGAATTTGAGCGGAGTCACCTAGTGCAG”, the binding signal was 5240 fluorescence intensity (a.u.).

Consider “CCGCCTGACACGTGTAAGAGCAAGTTTAATAGTATAGCCCCGGAGTCACCTAGTGCAG”, for which the binding signal was 13800 fluorescence intensity (a.u.). Consider “ATATCCATATCAAATTAAGCCAGGTTTGTAATTAATAACTCGGAGTCACCTAGTGCAG”, for which the binding signal was 9630 fluorescence intensity (a.u.). In the case of “GGCGGCGTTCGCGGCGGCGACGTGGGCGTACCTGACGGCGCGGAGTCACCTAGTGCAG”, the binding signal is 3590 fluorescence intensity (a.u.). In the case of “GTGAGACTGGCGAGGCCCTTCTTGCGTGGCGCTGCAAGCTCGGAGTCACCTAGTGCAG”, the binding signal is 7600 fluorescence intensity (a.u.). Turning to “TGGTAGGGAAGCAGGTGGAAGGAGGACAGGAAGGCCCAATCGGAGTCACCTAGTGCAG”, the binding signal was 34000 fluorescence intensity (a.u.). “GCTGGTTTGATTAGATCTTCATCCCACGTGGCATTGACGTCGGAGTCACCTAGTGCAG”: the binding signal was 25100 fluorescence intensity (a.u.). Under “ACATGGGCCGCAATCAGGTCACGTGGCTAGGCCTTGGGCCCGGAGTCACCTAGTGCAG” stands 3230 fluorescence intensity (a.u.); under “GCGGCTGAATTAATCTCCATCTGGCGAGCATCCACATCCTCGGAGTCACCTAGTGCAG”, 52300 fluorescence intensity (a.u.); under “TAGCCGTTAGTGCCACGTGGCGCCTTCCCATTCGACCGCCCGGAGTCACCTAGTGCAG”, 40600 fluorescence intensity (a.u.). Turning to “GAGAAAGGAACAACTACAAAAGACACACATATATACTATGCGGAGTCACCTAGTGCAG”, the binding signal is 39400 fluorescence intensity (a.u.). As for “CATTCAACGCTCGCGTGCGTGCAGTGCCGTGTGTGGACCGCGGAGTCACCTAGTGCAG”, the binding signal is 54900 fluorescence intensity (a.u.). Under “TCATCTGGTACAAAATATATAGGACATCAATCATGGGGAACGGAGTCACCTAGTGCAG” stands 26200 fluorescence intensity (a.u.); under “ACACTCCAGCATAGTTAATGTTTACTGCTAGGAGGATTCACGGAGTCACCTAGTGCAG”, 25600 fluorescence intensity (a.u.).

Turning to “GAATACCAAGAACGACGTCATACAAGACTGACGTGCGGTCCGGAGTCACCTAGTGCAG”, the binding signal was 5690 fluorescence intensity (a.u.). Regarding “TGGGTCCCACGCAATAGTGGACCTGATGAATTGCAGGATTCGGAGTCACCTAGTGCAG”, the binding signal was 41100 fluorescence intensity (a.u.). Under “TCCCTCTGACATGGTTCATTGATAGGTGGACTCTCTATTCCGGAGTCACCTAGTGCAG” stands 3240 fluorescence intensity (a.u.); under “TTGCAGTGCCACCTCACCGCCACGTAGGATGATGACTAAGCGGAGTCACCTAGTGCAG”, 25800 fluorescence intensity (a.u.). Consider “AAAACACAGGAATGGTCGTTTGATTGGAGCGCAGGAGAAACGGAGTCACCTAGTGCAG”, for which the binding signal was 64900 fluorescence intensity (a.u.). In the case of “CTCACCACCACCGTCGTCATCGTCGTCGTCACCCTCCTCCCGGAGTCACCTAGTGCAG”, the binding signal is 6620 fluorescence intensity (a.u.). With “AGAAGAGGGAGACAGAGGATAGAGAGAAGAGGGCACTTCACGGAGTCACCTAGTGCAG”, the binding signal was 11900 fluorescence intensity (a.u.).

For “TGTGTTCTGCAATGCATAATTGCACCAGTTCTAGTACCTGCGGAGTCACCTAGTGCAG”, the binding signal is 45300 fluorescence intensity (a.u.). With “GCCATGCATCCATACACGTCTACACTCTACACCCATTAACCGGAGTCACCTAGTGCAG”, the binding signal is 4850 fluorescence intensity (a.u.).

Take “GGGCGGCGACGACGGTCACGGCGGACAAGGGCGGCGGCAACGGAGTCACCTAGTGCAG”: the binding signal was 3160 fluorescence intensity (a.u.). With “GAGTGGAGAAGGCGCGCCACCGTCGCTAGAGCCGATGCTGCGGAGTCACCTAGTGCAG”, the binding signal was 47700 fluorescence intensity (a.u.).

Take “TTCAAGTCCAACCTCGGCCACATGCTCCGCCTCCGCCTCGCGGAGTCACCTAGTGCAG”: the binding signal is 3780 fluorescence intensity (a.u.). Consider “TGTGAGCACGGATCGACGATGAAAACAGACGAAGAACATTCGGAGTCACCTAGTGCAG”, for which the binding signal is 27400 fluorescence intensity (a.u.). With “GTGTGTGTATGACAGGTGGGACCATATATTAATAGTGTAGCGGAGTCACCTAGTGCAG”, the binding signal is 3480 fluorescence intensity (a.u.).

With “ATTGCGCAGGCGCAGCAATATTGAATGGCCCAAATGCTAGCGGAGTCACCTAGTGCAG”, the binding signal is 23800 fluorescence intensity (a.u.). As for “CCCTGCTCTGCCACGCCCGCCACCGTCTGCCGGCCTCTACCGGAGTCACCTAGTGCAG”, the binding signal is 4730 fluorescence intensity (a.u.). Regarding “CTCTCAAAATATTCGGATGTAATTTTAGTCGCACAAACATCGGAGTCACCTAGTGCAG”, the binding signal was 39200 fluorescence intensity (a.u.).

On to “CCGAGGCCCAATAAATTATGGGGTTGGCTCCAATAAATTACGGAGTCACCTAGTGCAG”, for which the binding signal is 3940 fluorescence intensity (a.u.). For “TCATCCCCTGATCGTCATCAGCATTCTCACCGTCGGCGCTCGGAGTCACCTAGTGCAG”, the binding signal is 4690 fluorescence intensity (a.u.).

For the sequence “TTTTGGGCCTCCTGTGACCTACATGGGCCGCACTTCTTTCCGGAGTCACCTAGTGCAG”, the binding signal was 25900 fluorescence intensity (a.u.). Consider “ACGAATTTATTAAGCCTAATTAATCCGTTATTAGCAAATGCGGAGTCACCTAGTGCAG”, for which the binding signal is 6210 fluorescence intensity (a.u.).

Source of the values: article PMC7819943, “Rice protein-binding microarrays: a tool to detect cis-acting elements near promoter regions in rice”.
